In PubChem BioAssay AID651815 (National Center for Advancing Translational Sciences (NCATS), 2012):
Hit rate of the full screen: of about 2,100 compounds, about 1,100 (52%) were called active. Not shown: some 29% with an inconclusive outcome. Calls come from the whole dose curve; as a rule, active = well fitted inhibition curve with a large enough effect; inconclusive = small, poorly fitted or top-dose-only effect; inactive = no such curve, though single readings can be large or run the other way. So high a share suggests a set chosen from earlier hits. This is one part of the list.

What follows are compounds tested against DNA dC->dU-editing enzyme APOBEC-3F (Homo sapiens) (UniProt Q8IUX4) (assay: qHTS for inhibitors of Vif-A3F interactions: Cherry picks counterscreen). Settings: HeLa A3F-eYFP/Vif cells, eYFP fluorescence, 24 h; series mostly up to 46.1 µM.
Sequence of DNA dC->dU-editing enzyme APOBEC-3F (Homo sapiens) (Q8IUX4 whole entry, looked up): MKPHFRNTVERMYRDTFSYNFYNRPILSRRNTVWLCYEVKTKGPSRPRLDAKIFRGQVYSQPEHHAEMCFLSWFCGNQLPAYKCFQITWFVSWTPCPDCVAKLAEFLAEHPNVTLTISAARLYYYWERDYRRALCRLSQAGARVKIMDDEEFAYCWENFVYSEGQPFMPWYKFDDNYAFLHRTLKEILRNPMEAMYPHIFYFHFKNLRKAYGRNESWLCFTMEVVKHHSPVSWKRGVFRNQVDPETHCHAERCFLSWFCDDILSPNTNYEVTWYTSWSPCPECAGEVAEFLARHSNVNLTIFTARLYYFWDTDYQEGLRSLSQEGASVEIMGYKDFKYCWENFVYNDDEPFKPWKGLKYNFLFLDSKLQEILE
In short: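 Rescue of Vif-driven A3F-eYFP degradation read as cellular eYFP fluorescence after 24 h compound exposure (several concentrations) in stable HeLa cells; MG132 (2 mM stock) as positive control.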
Note: nearly all actives have a fitted effect of over 65% in size.
Potency is the fitted concentration of half-maximal effect.

Row | Structure (SMILES) | Potency
1 | O=C(N/N=C/c1cccc2ccccc12)c1cc2ccccc2o1 | 7.9 µM (active)
2 | N#Cc1c(C(F)(F)F)cc(-c2cccs2)nc1SCC(=O)Nc1ccc(Cl)cc1 | 7.31 µM (active)
3 | C=CCN1C(=O)c2cccc3c(N4CCCCC4)ccc(c23)C1=O | 16.4 µM (active)
4 | O=C1c2ccccc2-c2onc3c(N4CCN(C5CCCCC5)CC4)cc(NCCO)c1c23 | 5.8 µM (active)
5 | CC[n+]1c(/C=C/Nc2ccccc2)oc2ccc(OC)cc21 | 16.4 µM (active)
6 | O=C(Nc1nc2ccc(S(=O)(=O)N3CCCC3)cc2s1)C1CCCCC1 | 4.44 µM (active)
7 | c1cc(SC2CCCCC2)cc(-c2nc3cnccn3c2NC2CCCCC2)c1 | inactive
8 | COC(=O)C1CCC(=O)N1C(c1ccc(OC)cc1)c1cc(OC)c(OC)c(OC)c1 (stereo not given) | 0.79 µM (active)
9 | Nc1c(C(=O)N/N=C/c2ccccc2Cl)oc2nc(-c3ccccc3)cc(-c3ccco3)c12 | 10.3 µM (active)
10 | CCN(CC)c1nc2ccccc2nc1C(C#N)C(=O)NCCc1ccccc1 (stereo not given) | 7.31 µM (active)
11 | COc1cccc(N2CCN(Cc3nc4scc(-c5ccccc5)c4c(=O)[nH]3)CC2)c1 | 9.94 µM (active)
12 | S=C(NC1CCCCC1)N(CCc1ccccc1)CCc1ccccc1 | inactive
13 | COc1cc(/C=C/c2ccnc3ccccc23)ccc1N(C)C | 23.1 µM (active)
14 | C/C(=N\NC(N)=S)C12CC3CC(CC(C3)C1)C2 | inactive
15 | Cc1ccc(NC(=S)N/N=C2\CCCCC2C)cc1 (stereo not given) | inactive
16 | Cc1ccc2nc(/C(C#N)=C/c3ccc(-c4ccc(C(=O)OC(C)C)cc4)o3)[nH]c2c1 | 8.2 µM (active)
17 | N#C/C(=C/c1ccc(N2CCOCC2)o1)c1ccc(Cl)cc1 | 4.61 µM (active)
18 | CC(=O)Nc1ccc(Nc2c3c4c(cccc4n(C)c2=O)C(=O)c2ccccc2-3)cc1 | inactive
19 | COc1ccc(NC(=O)c2cc(-c3ccccc3OC)on2)cc1 | 6.27 µM (active)
20 | Cc1ccc(N2C(=O)[C@@H]3[C@H](C2=O)[C@H]2C=C(C(=O)c4ccccc4)C=CN2[C@@H]3C(=O)c2ccc(Cl)cc2)cc1 | inactive
21 | FC(F)(Cl)c1nnc2ccc(Cl)nn12 | 6.27 µM (active)
22 | O=C(c1ccccn1)C1CCCN(Cc2cn[nH]c2-c2cc3ccccc3o2)C1 (stereo not given) | inactive
23 | CC(=O)Nc1sc(/C(C#N)=C/c2ccc(Cl)c(Cl)c2)nc1-c1ccc(C)cc1 | 2.59 µM (active)
24 | COc1ccc(OC)c(Nc2nc(-c3ccncc3)nc3ccccc23)c1 | inactive
25 | CCOC(=O)/C=c1/s/c(=C\c2c(OC)ccc3ccccc23)c(=O)n1CC(=O)NCC1CCCO1 (stereo not given) | 9.94 µM (active)
